# Source: PubChem BioAssay AID686970 (National Center for Advancing Translational Sciences (NCATS), 2013)
# Hit rate of the full screen: of about 360,000 compounds, about 6,000 (1.7%) were called active. Inconclusive results (about 8%) are left out. This is one part of a sample in which actives are shown more often than they occur. Values without a mark were called inactive. The call rests on the fitted dose curve; in most records, active means well fitted cell-killing curve with a large enough effect; inconclusive means small, poorly fitted or top-dose-only effect, or effect the other way; inactive means flat fitted curve, though single readings scatter.
# Assay: qHTS for induction of synthetic lethality in tumor cells producing 2HG: qHTS for the HT-1080-NT fibrosarcoma cell line;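 further: NT is the 2HG producing partner of a matched IDH1 knockdown line; nearly all actives have a fitted effect of over 55% in size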;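 on activity, negative = less viability: 0% = DMSO-treated cells and -100% = media-only wells without cells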
# Conditions: HT-1080-NT fibrosarcoma viability, CellTiter-Glo ATP luminescence, 48 h; series mostly up to 46.1 µM; activity, negative = less viability: at the top concentration
# In short: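 Viability of the 2HG-overproducing fibrosarcoma line after 48 hours of compound exposure at 37 degrees C was determined by luminescence with CellTiter-Glo, and concentration-effect curves were then fitted and categorized.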
# Potency means the concentration at half of the fitted maximal effect.
Structure (SMILES),"activity, negative = less viability",Potency
COc1ccc(C2OC(CCc3ccccc3)Cc3[nH]c(=S)[nH]c(=O)c32)cc1 (stereo unspecified),-12.7%,
Cc1cc(C)c(S(=O)(=O)NN=C2c3ccccc3[C@H]3Cc4csc[n+]4[C@@H]23)c(C)c1,0.106%,
Clc1ccc(-c2cccc3nccn23)cc1,36.5%,
Cc1nc2c(OCc3ccc(Cl)cc3Cl)cccn2c1N(C)CC1CC1,,13 µM (active)
CNc1cncc(-c2cccc(C(=O)N3CCOCC3)c2)n1,4.76%,
Cc1cccc(C)c1NC(=O)C(Cl)C(=O)c1ccccc1 (stereo unspecified),,16.4 µM (active)
CCC(=O)NCc1cc(-c2nn(C)c(=O)c3ccccc23)ccc1OC,7.47%,
CC(C)Cc1ccc(-c2cc3nc(NCc4cccc(Cl)c4)ccn3n2)cc1,,23.1 µM (active)
CCC(C)Sc1nc2c(c(=O)[nH]c(=O)n2C)n1CC(O)COc1cccc2ccccc12 (stereo unspecified),-3.75%,
O=C(Nc1nnc([C@H]2C[C@H](O)[C@@H](CO)O2)s1)c1cccc(Cl)c1,1.95%,
COc1ccc(/C=C2/CCCc3ccccc3C2=O)cc1,,8.2 µM (active)
O=C(O)CC1=C(Nc2ccccc2)C(=O)N(c2ccccc2)C1c1ccc(Cl)cc1 (stereo unspecified),5.31%,
O=C(c1ccc2c(=O)n(Cc3ccco3)c(=S)[nH]c2c1)N1CCCC1,17.1%,
c1ccc(CNCc2ccc(CNCc3ccccc3)cc2)cc1,-20.6%,
O=C(NC(Nc1nc2ccc([N+](=O)[O-])cc2s1)(C(F)(F)F)C(F)(F)F)c1ccccc1,,5.17 µM (active)
CCCCNC(=O)CSc1nc2n[nH]c(C)c2c(=N)n1-c1cccc(Cl)c1C,1.53% [at 9.24 µM],
O=C(CCC(=O)OCc1ccc(Cl)cc1)Nc1ccccc1,8.34%,
O=C(c1cccc([N+](=O)[O-])c1)N1CCN(Cc2ccccc2)CC1,13.5%,
NC(=O)Cn1cc(/C=N\NS(=O)(=O)c2ccccc2)c2ccccc21,0.259%,
C=C(C)COc1ccc(-c2ncncc2-c2ccc(OC)cc2)c(O)c1,-5.06%,
COc1ccc(/C=C(\C#N)c2c[nH]c3ccccc23)cc1,,0.411 µM (active)
O=C(c1cccs1)N1C[C@H](n2cc(C3CC3)nn2)[C@@H](O)C[C@@H]1c1ccccc1,0.548%,

Structure (SMILES),"activity, negative = less viability",Potency
CC1(C(=O)O)CCN1C(=O)/C=C/c1ccccc1 (stereo unspecified),22%,
Cc1ccc(SCC(=O)NC(=O)NCc2ccco2)c(C)c1,-4.84%,
NC(c1ccccc1)c1csc(NC(=O)Nc2cccc(C(F)(F)F)c2)n1 (stereo unspecified),,18.4 µM (active)
Cc1cccc(N(CC(=O)N2CCCC2)S(C)(=O)=O)c1C,9.09%,
O=C(NCc1ccccc1)C1c2ccccc2OCC(=O)N1CCCN1CCOCC1 (stereo unspecified),18.4%,
CC(=O)Nc1cc(-c2ccccc2N(C)C)cn2c(-c3ccc(F)c(Cl)c3)cnc12,,29.1 µM (active)
COc1cccc(CNC(=O)c2n[nH]c3ccccc23)c1,-22%,
CC(NC(=O)c1ccccc1)C(=O)Nc1ccccc1 (stereo unspecified),7.26%,
Cc1cc(C)c(-c2c(O)c3ccccc3n(C)c2=O)c(C)c1,7.51%,
CS(=O)(=O)Nc1ccc(C2=NN(S(C)(=O)=O)C(c3cccs3)C2)cc1 (stereo unspecified),3.27%,
COc1ccc(NC(=O)CN(C)C(=O)c2ccc(COc3ccccc3)o2)cc1,6%,
CN(C)CCOCCOc1ccc(Cl)c2ccccc12,,18.4 µM (active)
Cc1cc(C)n(-c2nc(C(F)(F)F)nc3ccccc23)n1,-1.68%,
COC(=O)c1ccc2c(c1)S(=O)(=O)NC2C (stereo unspecified),16.3%,
Cc1occc1C(=O)NNC(=S)NCC(C)C,1.03%,
O=S(=O)(O)c1nc2ccccc2n1Cc1ccc(Cl)cc1Cl,-0.293%,
COc1ccc(C(O)c2nc(-c3ccc(OC)nc3)cs2)cc1 (stereo unspecified),1.33%,
O=C(Cc1ccc([N+](=O)[O-])cc1)NCCS(=O)(=O)N1CCN(c2ccccc2)CC1,-2.58%,
CC1(C)CCSC(/C=C/c2ccccc2)=N1,,23.1 µM (active)
COc1ccc(CCNS(=O)(=O)c2cccc3cccnc23)cc1OC,-4.27%,
CC1(C)OC(=O)C2=C(C[C@@H](C3CC3)O[C@H]2CCc2cccc(Cl)c2)O1,-21.7%,
CC(=O)Nc1cccc(-c2cc(NC=O)c3ncc(-c4ccc(F)c(Cl)c4)n3c2)c1,,18.4 µM (active)

Structure (SMILES),"activity, negative = less viability",Potency
Cn1c(NCc2cccnc2)nc2cc(-c3ccc(F)cc3)sc2c1=O,3.48%,
Cc1ccc(F)c(S(=O)(=O)NC(=O)C2(C)CCN2C(=O)CCc2cccs2)c1 (stereo unspecified),18.9%,
O=C(NCc1ccc(F)cc1)c1cc(C2CCCCN2C(=O)C2CCCCC2)on1 (stereo unspecified),1.47%,
COCCCNC(=O)Cn1cc(/C=C(\C#N)C(=O)N2CCN(c3ccccc3)CC2)c2ccccc21,0.984%,
O=Nc1c(O)cc(O)c2ccccc12,-1%,
CCCNC(=O)C[C@@H]1CC[C@@H]2[C@H](COC[C@H](O)CN2C(=O)c2cc(Cl)cc(Cl)c2)O1,10.8%,
COC(=O)[C@@]1(Sc2ccc(C)cc2)CC(=O)N(c2cccc(SC)c2)[C@@H]1c1ccccc1,-37.1%,
COc1ccc(CC2c3cc(OC)c(OC)cc3CC[N+]2(C)CCC(=O)OCCCCCOC(=O)CC[N+]2(C)CCc3cc(OC)c(OC)cc3C2Cc2ccc(OC)c(OC)c2)cc1OC (stereo unspecified),,18.4 µM (active)
Cc1ccc(-c2nc3ccc(Br)cn3c2Cc2ccccc2C(F)(F)F)cc1,-23.8%,
O=[N+]([O-])c1ccccc1NCc1ccccc1Cl,-10.6%,
CCC(C)C(CO)NC(=O)/C=C/[C@H]1O[C@@H](n2cnc3c(NC(=O)c4ccccc4)ncnc32)[C@H](O)[C@@H]1O (stereo partly specified),3.67%,
CCC(C(=O)OCC(=O)Nc1ccccc1-c1ccccc1)c1ccccc1 (stereo unspecified),-1.42%,
COCc1cccc(-c2csc(C(O)c3ccc(F)cc3)n2)c1 (stereo unspecified),-11.2%,
CCc1c(N=O)c(-c2ccccc2)n(O)[n+]1[O-],-3.38%,
O=C(COC(=O)c1cccc(Cl)c1Cl)NC1CCCCCC1,-0.557%,
COc1cccc(OCc2cc(C(=O)N3CCN(C(=O)c4ccco4)CC3)no2)c1,6.57%,
Cc1ccc(S(=O)(=O)N(Cc2cccc([N+](=O)[O-])c2)C(=O)N2CCN(C)CC2)cc1,-5.22%,
Cc1cc(NC(=O)CCC(=O)N(CC(=O)NC2CCCC2)c2ccc(F)cc2)no1,11.2%,
CCOC1=C2CN(S(=O)(=O)c3ccc(C)cc3)[C@H](c3cccs3)C[C@H]2[C@H]2C(=O)N(c3ccccc3)C(=O)[C@H]2C1,14.8%,
Cc1nc(N=C(N)N)nc2c(C)cccc12,,10.3 µM (active)
COc1ccc(C(=O)NN(C)c2nc(-c3ccccc3)cc(C)c2S(C)(=O)=O)cc1,-2.05%,
C=C1C=C(C)n2ncc(C(=O)Nc3ccccc3O)c2N1,2.15%,
